Data as given in the supplement of paper PMC10338343.
± gives the standard deviation.

Each sequence was assayed on MILI (PIWIL2) piRISC loaded with L1MC piRNA (26 nt) (assay: pre-steady-state target cleavage rate (min^-1); guide: L1MC piRNA 5'p-UAACUAAAUACUAUGCAAGCUGUAGG; MIWI and MILI are mouse PIWI proteins and EfPiwi is from a freshwater sponge; tags in brackets are library labels; higher = faster piRNA-guided slicing of the target). Conditions: auxiliary factor: 500 nM mouse GTSF1.
Summary of the method: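 The method was Cleave-'n-Seq, in which uncleaved targets from a transcribed, DNA-blocked target RNA library were sequenced after exposure to active affinity-purified piRISC carrying one synthetic guide, with or without GTSF1 partner protein. Reactions contained 0.1 nM library, 1 nM piRISC and, where present, 500 nM GTSF1 in HEPES–potassium acetate buffer at 33 °C for 0–8 or 0–960 min. Reads were normalised to depth and to weakly complementary targets, three trials were pooled, and k3 was capped at 0.0001 min^-1. The pre-steady-state cleavage rate came from a burst-and-steady-state fit.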

| Sequence | pre-steady-state target cleavage rate |
| --- | --- |
| UCCUCCUACAGCUUGCAUGAGUAUUUAGUUA | 0.011 ± 0.0056 |
| UCCUGCUACAGCUUGCAAAGUAUUUUCAAA | 0.0624 ± 0.02 |
| UCCUGGAUGUGCUAGCAUAGUAUUAAGUUA | 0.0987 ± 0.014 |
| UCCUGGAACAGGAAGCAUAGUAUUUACAAA | 0.061 ± 0.02 |
| UCCUGGUACAGCUUGCAUACUAUUUACUUA | 0.05 ± 0.014 |
| UCCUGGAUGUCGAUGCUUAGUAUUUUGUUA | 0.0154 ± 0.0056 |
| UCCUGGAUGUCCUUGCAUAGUUAAUAGUUA | 0.00959 ± 0.0043 |
| UCCUGGAUGUCCUUGCAUAGCAUUUAGUUA | 0.0257 ± 0.0079 |
| UCCUGCUACAGCUUGCAUCAGUAUUUAGUUA | 0.015 ± 0.0065 |
| UCCUGCUACUCCUUGCAUAGUAUUUAGAAA | 0.0806 ± 0.019 |
| UCCUGGAUGUGCUUGCAUAGUAAAUAGUAA | 0.0121 ± 0.0056 |
| UCCUGGAUGUGCUUGCAUAGUAUUAAGAUA | 0.00523 ± 0.0046 |
| UCCUGGAACAGCUUGCAUAGUAUUUUCUAA | 0.0162 ± 0.0068 |
| UCCUGGAUGUCCUUGCAUAGUAAUUACUUA | 0.0143 ± 0.0067 |
| UCCUGGAUGACCUUGCAUAGAAUUUAGUUA | 0.023 ± 0.012 |
| UCCUGGAUGACGUUGCAUAGUAUUUAGUAA | 0.136 ± 0.022 |
| UCCUGGAUGUCCUUGCAUAGUAUAUAGAUA | 0.0132 ± 0.0063 |

| Sequence | pre-steady-state target cleavage rate |
| --- | --- |
| UCCUGGAUGUGCUUCCAUUGUAUUUAGUUA | 0.0206 ± 0.0071 |
| UCCUGGAACAGCUUGCAUAGUAUUUAGUCUA | 0.055 ± 0.015 |
| UCCUGGAUGUGGUUGCAUAGUAUUUAGAAA | 0.0521 ± 0.022 |
| UCCUCCUAGUCCUUGCAUAGUAUUUUCAAA | 0.0344 ± 0.013 |
| UCCUGGAACAGCUUGCAUAAUAUUUAGUUA | 0.298 ± 0.028 |
| UCCUGGAUGAGCUUCGAUAGUAUUUAGUUA | 0.108 ± 0.013 |
| UCCUGGAUGUGCUAGCAUAGUAUUUACUUA | 0.0865 ± 0.019 |
| UCCUGGAUGAGCAUGCAUAGAAUUUAGUUA | 0.0184 ± 0.008 |
| UCCUGGAUGAGCUUGCAUAGUAAAUAGUUA | 0.114 ± 0.015 |
| UCCUGGAUGUCGAACCAUAGUAUUUAGCUUA | < 0.0001 |
| UCCUGGAUGUCGAUGCAUAGUAUUUACUUA | 0.0276 ± 0.01 |
| UCCUGGAUCAGCUUCGAUAGUAUUUAGAAA | 0.0608 ± 0.017 |
| UCCUCCUACAGCUUCCAUAGUAAUUAGUUA | 0.0149 ± 0.0069 |
| UCCUGGAACAGCUUGCAUAGAAUAUAGUUA | 0.0426 ± 0.011 |
| UCCUGCUACAGCAACCAUAGUAUUUAGUUA | 0.305 ± 0.04 |
| UCCUCCUACAGCUACGAUAGUAUUUAGUAA | 0.174 ± 0.024 |
| UCCUGCUACAGCUUGCUAAGUAUUUAGAAA | 0.0738 ± 0.017 |

Same assay, conditions: auxiliary factor: none (no GTSF1)

| Sequence | pre-steady-state target cleavage rate |
| --- | --- |
| UCCUGGAUGUCGAACGUAUGUAUUUUCAAA [g6:g11:cont:t1A] | < 0.0001 |
| UCCUGGAUGUCGAACGAUAGUGUUUAGUUA | < 0.0001 |
| UCCUGGAUGAGCUUGCAUACAUUUUAGUUA | 0.00358 ± 0.0026 |
| UCCUGGAUGUCGAACCAUAGUAUGUUAGUUA | < 0.0001 |
| UCCUGGAUGUCGUUGCAUAGUGAUUUAGUUA | 0.0042 ± 0.0032 |
| UCCUGGAUGUCGAUGCAUACUAUUUUGUUA | < 0.0001 |
